Measurements taken from PubChem BioAssay (NCI).
This is part of a sample that, as a whole, favours compounds with a hit. Of some 83,000 tested, about 20% had one in any assay.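 A percent growth of 40 corresponds to 60% growth inhibition; 0 means no net growth; -100 means all cells died. Active threshold: below 10.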 Activity calls are given as the source filed them.

The compounds below were run on HCC-2998 colon (assay: NCI-60 one-dose screen, 48 h (100 = growth as untreated, 0 = no growth, -100 = all killed)). Conditions: 10 µM unless noted.
Procedure: Growth inhibition of the HCC-2998 human tumor cell line is measured as a screen for anti-cancer activity. Cells are grown in 96 well plates and exposed to the test compound for 48 hours. Compounds are tested at a single concentration, which is 10^-5 M for most compounds. The reported endpoint is percent growth (GI% or GIPRCNT), where numbers from 0 - 100% represent growth inhibition, and numbers from -100% - 0 represent cell death. For example, a value of 40 represents 60% growth inhibition. A value of 0 means no net growth occurred over the course of the experiment. A value of -40 indicates 40% of cells at the beginning of the experiment died by the end of the experiment. A value of -100 means all cells are dead at the end of the experiment.
NCI-60 Human Tumor Cell Lines Screen was performed using the standard one-dose NCI protocol, which is described in more detail at https://dtp.cancer.gov/discovery_development/nci-60/default.htm.
Compounds with GIPRCNT values below 10 were considered active. Activity score was based on GIPRCNT using the following formula: […]
Score is 0 for GIPRCNT values of 100 or above, 50 for GIPRCNT values of 0, and 100 for GIPRCNT values of -100.

Structure (SMILES)	growth
CCCn1c2cc(OCc3cn(-c4ccc(Cl)cc4)nn3)ccc2c2ccnc(C)c21	92.7% (inactive)
O=C(NC[C@H](O)CN1CCc2ccccc2C1)c1cc(NC2COC2)ncn1	98.8% (inactive)
COc1ccc(C2N(c3cc(OC)c(OC)c(OC)c3)C(=O)C2(F)F)cc1F (stereo not given)	84.2% (inactive)
CC1(c2ccccc2Cl)NC(=O)NC1=O (stereo not given)	92.3% (inactive)
N#Cc1c(-c2ccc(F)cc2)nc(N=Nc2c(O)[nH]c3ccccc23)nc1N1CCOCC1	96.2% (inactive)
CCCn1cc(/C=N\N=C2\C(=O)Nc3ccc(C)cc32)c2ccccc21	47% (inactive)
CN(C)C(CNc1oc(-c2cccc3ccccc23)nc1C#N)c1ccco1 (stereo not given)	105% (inactive)
C1=CC2=CC=C3C=CC=C4C(c5nc6c7ccccc7c7ccccc7c6[nH]5)=CC(=C1)C2C34 (stereo not given)	111% (inactive)
C=C1C(=O)O[C@H]2[C@H]1CC/C(COC(=O)N1CCC[C@H]1C(=O)Nc1ccc(OC)c(C(N)=O)c1O)=C\CC[C@@]1(C)O[C@@H]21	94.8% (inactive)
O=C(Nc1nc(-c2ccccc2Cl)cs1)c1cc(-c2ccc(Br)cc2)nc2ccccc12	63.9% (inactive)
CNCc1cccc2c1OCCOCCOCCN(CCN1CCOCC1)S(=O)(=O)c1ccc(cc1)-c1cnc(N)c(n1)C(=O)N2	48.2% (inactive)
Cn1nc(C(F)(F)F)c(-c2cc(C(F)(F)F)cc(C(F)(F)F)c2)c1-c1ccc(OCc2ccc(Cl)cc2)cc1O	5.78% (active)
COc1ccc(-c2cs/c(=N\N=C\c3ccc(O)cc3O)n2/N=C/c2ccc(O)cc2O)cc1	4.8% (active)
N#CC(C#N)=C1NC(c2ccccc2)=C(c2ccccc2)C(c2ccccc2Cl)=C1C#N	99.5% (inactive)
C#Cc1ccccc1NC(=O)c1sc2nc3c(cc2c1N)CCCCCC3	104% (inactive)
Nc1c(C(=O)Nc2cccc3ccccc23)sc2nc3c(cc12)CCCCCC3	43.3% (inactive)
COc1ccc(Sc2[nH]c(C(C)=O)c3ccccc23)cc1	70.2% (inactive)
CCOC(=O)c1c(C)nc2c(c1N)/C(=C/c1ccc[nH]1)C(=O)N2Cc1ccc(C(F)(F)F)cc1	91.2% (inactive)
C#C[C@@]1(O)[C@@H](CO)O[C@@H](n2cc(Cl)c3c(N)ncnc32)[C@@H]1O	-33.8% (active)
CN1CCN(S(=O)(=O)O[C@@H]2C(=O)N(c3cc4c5ccccc5ccc4c4ccccc34)[C@H]2c2ccc(F)cn2)CC1	90.4% (inactive)

Structure (SMILES)	growth
O=C1Nc2ccc(Br)cc2/C1=N\N=C/c1cn(Cc2ccccc2)c2ccccc12	106% (inactive)
Cn1c2ccccc2c2c(OC(=O)c3ccccc3)c3c(nc21)-c1ccccc1C3	106% (inactive)
C#C[C@@]1(O)[C@@H](CO)O[C@@H](n2cnc3c(-c4ccccc4)ncnc32)[C@@H]1O	103% (inactive)
COc1ccc(-c2nc(C#N)c(NCC(c3ccc(Cl)cc3)N3CCCCC3)o2)cc1 (stereo not given)	107% (inactive)
COC(=O)/C=C1\SC(=Nc2cccc(OC)c2)N(CCc2c[nH]c3ccccc23)C1=O	97% (inactive)
CCC[S@](=O)c1ccc2nc(NC(=O)OC)[nH]c2c1	105% (inactive)
O=C1CCC23OC(c4ccccc4N12)C(O)C(O)C3O (stereo not given)	94.5% (inactive)
CC(=O)c1cnc(-c2ccccc2)nc1CBr	99.8% (inactive)
CCOC(=O)C1CCN(S(=O)(=O)/N=C2/NC(=O)NC2=C(Cl)Cl)CC1	-10.1% (active)
Nc1c(C(=O)Nc2ccccc2Cl)sc2nc3c(cc12)CN(Cc1ccccc1)CC3	96.5% (inactive)
COc1ccc2nc(-c3ccc(Cl)cc3)cc(-c3nnc(SCC(=O)Nc4ccc(/C(C)=N\O)cc4)o3)c2c1	82% (inactive)
CSc1nc(-c2cccs2)c2c(N)[nH]nc2n1	107% (inactive)
C/C(=N/Nc1nc2ccccc2n1C)c1ccccn1	39.3% (inactive)
COc1cc(C2=N/C(=C\c3cc4ccccc4nc3Oc3ccccc3)C(=O)N2C(=N)N)cc(OC)c1OC	75.2% (inactive)
CN(C)CCCn1c2c(c3cc(-c4cccc(S(N)(=O)=O)c4)ccc3c1=O)C(=O)c1ccccc1-2	77.2% (inactive)
CC(C)(C)c1ccc(O)c(Cc2cc(C(C)(C)C)ccc2O)c1	103% (inactive)
CCOC(=O)NCCc1nc2c([nH]1)c(=O)n(C)c(=O)n2C	99.7% (inactive)
CC[C@H](Nc1ncnc2nc[nH]c12)c1nc2cccc(CC(=O)c3ccc(C(=O)NO)cc3)c2c(=O)n1-c1ccccc1	88.9% (inactive)
CCCCn1c(=O)c(/C=C/C(=O)/C=C/c2cc3ccccc3n(CCCC)c2=O)cc2ccccc21	-92.6% (active)
CC(=O)c1cc2c(N)c(C(=O)Nc3ccccn3)sc2nc1C	84.6% (inactive)
